Compound activity deposited in PubChem BioAssay by National Center for Advancing Translational Sciences (NCATS).
VP16 counter = VP16 counterscreen qHTS for inhibitors of ROR gamma transcriptional activity; Drosophila S2 Gal4-VP16 UAS-luciferase, luminescence, 20 h; AID 2546, 2010; 310,000 tested, 3.5% active; Potency, µM (doses to about 53.6 µM), inactives show at the highest dose activity, negative = inhibition, usual class: inhibitors;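 further: Gal4-VP16 expression switched on by copper sulfate through the metallothionein promoter; potency means the concentration at half of the fitted maximal effect; nearly all actives have a fitted effect of over 50% in size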
TrxR1 inh = qHTS Assay for Inhibitors of Mammalian Selenoprotein Thioredoxin Reductase 1 (TrxR1): qHTS; Thioredoxin reductase 1, cytoplasmic (Rattus norvegicus), O89049; recombinant rTrxR1, NADPH fluorescence consumption, selenite substrate; Potency, µM (titrated, usually from 114 µM), inactives show top-dose activity change, negative = inhibition, hits mostly inhibitors; 390,000 tested, 1% active; further: potency means the concentration at half of the fitted maximal effect; nearly all actives have a fitted effect of over 65% in size
Target sequence (O89049 whole entry, looked up): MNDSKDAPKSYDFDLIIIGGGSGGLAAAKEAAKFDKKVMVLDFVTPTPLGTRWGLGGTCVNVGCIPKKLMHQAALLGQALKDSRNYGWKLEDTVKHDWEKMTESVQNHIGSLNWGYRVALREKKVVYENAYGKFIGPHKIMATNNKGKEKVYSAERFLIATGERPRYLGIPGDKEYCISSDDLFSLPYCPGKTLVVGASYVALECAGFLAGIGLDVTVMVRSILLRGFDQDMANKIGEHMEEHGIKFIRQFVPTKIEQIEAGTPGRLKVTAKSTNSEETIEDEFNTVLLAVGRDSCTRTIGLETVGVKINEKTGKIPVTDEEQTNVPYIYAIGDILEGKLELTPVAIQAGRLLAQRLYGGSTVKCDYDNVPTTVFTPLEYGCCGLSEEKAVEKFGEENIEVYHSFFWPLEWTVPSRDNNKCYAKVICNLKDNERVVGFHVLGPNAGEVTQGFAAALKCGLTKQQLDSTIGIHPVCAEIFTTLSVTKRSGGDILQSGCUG
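Rat TrxR1 (90 nM in the dispensed reagent) was pre-reduced with 400 uM NADPH for 5 min at room temperature, then incubated with compound for 15 min. After 400 uM selenite was added, NADPH fluorescence (Ex 340/Em 450 nm) was followed for 8 min.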
Coupling enz = qHTS Assay for Inhibitors of Fructose-1,6-bisphosphate Aldolase from Giardia Lamblia: Coupling assay counterscreen; coupling enzyme system counterscreen, AmpLite Red fluorescence; activity change, negative = inhibition, % at 58.2 µM, hits read low; 290,000 tested, 0.67% active; AID 2472, 2010; in the data active means activity change below about -30%
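Coupling enzymes only (glyceraldehyde-3-phosphate) + compound, at 57.5 uM final, 10 min RT; add substrate/coupling/AmpLite Red mix, 20 min RT; fluorescence ex 525/em 598 nm. Actives flag coupling-system interference.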
RORg inh = qHTS for inhibitors of ROR gamma transcriptional activity | 310,000 tested, 5.4% active | AID 2551, 2010 | Drosophila S2 Gal4-RORgamma UAS-luciferase reporter, 20 h | Nuclear receptor ROR-gamma (Mus musculus), P51450 | Potency, µM (titrated, usually from 53.6 µM), without a hit: at the highest dose activity change, negative = inhibition, most hits filed as inhibitors; further: potency means the concentration at half of the fitted maximal effect; nearly all actives have a fitted effect of over 60% in size
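Compounds are pin-transferred onto Drosophila Schneider cells expressing a copper-inducible Gal4–ROR gamma transactivation domain fusion. After 1 hr, copper sulfate is added to 700 uM final; luciferase is read 20 hr later.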
GALK inh = qHTS Assay for Inhibitors of Human Galactokinase (GALK); P51570; Potency, µM (highest dose often 57.5 µM), inactives show at the highest dose activity change, negative = inhibition, hits mostly inhibitors; 270,000 tested, 0.007% active; Purified GALK, Kinase-Glo residual ATP luminescence; further: potency means the concentration at half of the fitted maximal effect
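Quantitative HTS: GALK 5 nM, ATP 35 uM, galactose 100 uM, 1 h room temperature, then luciferase-based ATP detection.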
TrxR1 substrate = qHTS Assay for Substrates of Mammalian Selenoprotein Thioredoxin Reductase 1 (TrxR1): qHTS; purified TrxR1 substrate turnover, NADPH consumption readout; Potency, µM (highest dose often 114 µM), for inactives: at the highest dose activity change, negative = substrate turnover; 390,000 tested, 0.01% active; AID 588456, 2011; further: potency means the concentration at half of the fitted maximal effect; nearly all actives have a fitted effect of over 50% in size
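Rat TrxR1, dispensed at 90 nM, was prereduced with 400 uM NADPH (final) for 5 min at ~22 deg C, then incubated with compound 15 min before 400 uM selenite. A first-read NADPH fluorescence drop versus no-compound background flagged substrates.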
Active calls of the source: *; [ ] = remark or other dose. Hits are enriched below; roughly 5.9% of the tested compounds scored in any of these assays. Unless noted, the call rests on the fitted dose curve; in most records, active means well fitted curve in the direction sought with a large enough effect; inconclusive means small, poorly fitted or top-dose-only effect, or another doubt; inactive means no such curve, though single readings can be large; an effect the other way counts as inactive or inconclusive. On the % scale 0 is the no-effect control and ±100 the full control effect.

How did Cc1ccc(S(=O)(=O)CS(=O)(=O)c2ccc(C)cc2)cc1 do in these assays?
TrxR1 inh: -18%[11.4 µM]; TrxR1 substrate: -1%[11.4 µM]

Results for CCOC(=O)[C@H]1[C@H]2COc3cc(OC)ccc3[C@@H]2N2C(=O)N(c3ccc(Cl)cc3)C(=O)[C@@]12C ?
VP16 counter: 5%; TrxR1 inh: 34%; Coupling enz: -1; RORg inh: 20%; TrxR1 substrate: 5%

What do the screens show for `Cc1ccc2nc(-c3ccccn3)c(Nc3ccc(F)cc3)n2c1`?
TrxR1 inh: 1%; TrxR1 substrate: -8%

How did Cc1ccc(-c2nn(-c3cccc(F)c3)cc2CN2CCN(c3ccccn3)CC2)o1 do in these assays?
VP16 counter: -19%; TrxR1 inh: inconclusive; Coupling enz: -3; RORg inh: 9%; GALK inh: -2%; TrxR1 substrate: -2%

How did Cc1cccc(-n2nc3c(c2NC(=O)c2ccc(Br)o2)CSC3)c1 do in these assays?
VP16 counter: 16%; TrxR1 inh: -20%[57.1 µM]; Coupling enz: 5; RORg inh: 3.2µM*; GALK inh: 0%; TrxR1 substrate: -1%[57.1 µM]

What do the screens show for `CC1CCN(CCNC(=O)c2ccc3c(=O)n(Cc4ccc(Cl)cc4)c(=S)[nH]c3c2)CC1`?
VP16 counter: inconclusive; TrxR1 inh: 14%; RORg inh: 11µM*; GALK inh: -4%; TrxR1 substrate: 1%

Results for CCCOC(=O)c1ccc(Oc2c(-c3ccc(OC)cc3O)n[nH]c2C)cc1 ?
VP16 counter: inconclusive; TrxR1 inh: 15%; Coupling enz: -2; RORg inh: 7.1µM*; GALK inh: -3%; TrxR1 substrate: -1%

What do the screens show for `Cc1cccc(C(=O)NC(C(=O)Nc2nc(-c3ccccn3)cs2)C(C)C)c1` (stereo not given)?
VP16 counter: inconclusive; TrxR1 inh: -3%[57.1 µM]; Coupling enz: 1; RORg inh: 7.9µM*; GALK inh: 7%; TrxR1 substrate: 4%

What do the screens show for `CC(=O)N1CCn2c3c(c4cc(C)ccc42)CCCC31` (stereo not given)?
VP16 counter: -6%; TrxR1 inh: 0%[57.1 µM]; Coupling enz: 2; RORg inh: 15%; GALK inh: 3%; TrxR1 substrate: 5%[57.1 µM]

What do the screens show for `Cc1ccsc1/C=N/NC(=O)c1cccs1`?
VP16 counter: 13µM*; TrxR1 inh: -8%[57.1 µM]; Coupling enz: -1; RORg inh: 10µM*; GALK inh: 0%; TrxR1 substrate: 4%[57.1 µM]

Results for COC(=O)[C@H]1[C@H]2C[C@@H]3c4[nH]c5ccccc5c4CCN3C[C@H]2C[C@@H](OC(=O)c2cc(OC)c(OC)c(OC)c2)[C@@H]1OC ?
VP16 counter: inconclusive; RORg inh: 7.1µM*

Results for CCOC(=O)C(=O)Nc1nccs1 ?
VP16 counter: 3%; TrxR1 inh: 14%; Coupling enz: 1; RORg inh: -12%; GALK inh: -1%; TrxR1 substrate: -1%

Results for CCN1C=CC(=C2C(=O)c3ccccc3C2=O)C=C1 ?
VP16 counter: 0.32µM*; TrxR1 inh: -14%; Coupling enz: -8; RORg inh: inconclusive; GALK inh: 5%; TrxR1 substrate: -13%

How did Cc1ccccc1-c1ccc(C(=O)NCc2ccccc2)o1 do in these assays?
VP16 counter: 16%; TrxR1 inh: 27%[57.1 µM]; Coupling enz: 0; RORg inh: -3%; TrxR1 substrate: 25%[57.1 µM]
